This is an account of results in ChEMBL document CHEMBL2218924, “A broad activity screen in support of a chemogenomic map for kinase signalling research and drug discovery” (Biochem J, 2013).

What is called residual activity is the signal under treatment as a percentage of the control signal.

The target in assay [1] is T1, Serine/threonine-protein kinase TBK1 (Homo sapiens) (UniProt Q9UHD2).
T1 sequence (whole entry): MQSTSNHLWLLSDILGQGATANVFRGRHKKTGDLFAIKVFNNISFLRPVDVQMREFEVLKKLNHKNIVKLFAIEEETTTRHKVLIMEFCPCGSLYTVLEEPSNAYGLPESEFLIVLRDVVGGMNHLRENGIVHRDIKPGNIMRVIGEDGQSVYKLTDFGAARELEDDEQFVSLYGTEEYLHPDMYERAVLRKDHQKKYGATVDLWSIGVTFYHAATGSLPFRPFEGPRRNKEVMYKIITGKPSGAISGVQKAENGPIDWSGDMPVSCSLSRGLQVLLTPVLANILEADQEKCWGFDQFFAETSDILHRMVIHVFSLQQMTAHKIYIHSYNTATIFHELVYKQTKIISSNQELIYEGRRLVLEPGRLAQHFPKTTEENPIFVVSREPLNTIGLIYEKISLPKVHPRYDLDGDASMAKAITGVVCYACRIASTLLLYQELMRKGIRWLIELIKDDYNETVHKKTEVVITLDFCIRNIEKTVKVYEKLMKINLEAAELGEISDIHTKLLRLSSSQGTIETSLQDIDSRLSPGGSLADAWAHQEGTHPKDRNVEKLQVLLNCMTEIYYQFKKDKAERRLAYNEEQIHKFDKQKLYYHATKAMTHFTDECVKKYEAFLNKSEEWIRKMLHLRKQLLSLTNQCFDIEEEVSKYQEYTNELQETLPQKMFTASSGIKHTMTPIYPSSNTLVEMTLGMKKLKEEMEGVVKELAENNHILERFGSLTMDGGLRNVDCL
The following applies: at 10 µM.

Assay [2] concerns the target T2, TGF-beta receptor type-1 (Homo sapiens) (UniProt P36897).
T2 sequence (whole entry): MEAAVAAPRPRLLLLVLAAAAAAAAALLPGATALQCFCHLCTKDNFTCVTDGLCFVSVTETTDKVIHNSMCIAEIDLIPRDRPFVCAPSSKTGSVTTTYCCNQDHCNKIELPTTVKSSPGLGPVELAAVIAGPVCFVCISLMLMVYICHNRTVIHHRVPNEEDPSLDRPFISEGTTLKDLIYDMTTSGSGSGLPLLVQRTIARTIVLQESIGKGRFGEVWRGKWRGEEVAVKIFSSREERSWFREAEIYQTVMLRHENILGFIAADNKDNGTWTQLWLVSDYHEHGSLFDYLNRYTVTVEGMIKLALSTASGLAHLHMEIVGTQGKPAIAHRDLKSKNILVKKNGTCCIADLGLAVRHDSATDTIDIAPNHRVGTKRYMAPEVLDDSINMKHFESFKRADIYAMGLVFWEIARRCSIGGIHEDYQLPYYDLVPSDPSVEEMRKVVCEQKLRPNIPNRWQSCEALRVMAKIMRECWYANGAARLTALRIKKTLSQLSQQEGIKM
The following applies: at 1 µM.

The target in assay [3] is T2, TGF-beta receptor type-1 (Homo sapiens). The following applies: at 10 µM.
Assay [4] has as its target Insulin-like growth factor 1 receptor (Homo sapiens) (UniProt P08069). The following applies: at 1 µM.
The target is the same in assay [5]. The following applies: at 10 µM.
Assay [6] has as its target T3, Inhibitor of nuclear factor kappa-B kinase subunit alpha (Homo sapiens) (UniProt O15111).
T3 sequence (whole entry): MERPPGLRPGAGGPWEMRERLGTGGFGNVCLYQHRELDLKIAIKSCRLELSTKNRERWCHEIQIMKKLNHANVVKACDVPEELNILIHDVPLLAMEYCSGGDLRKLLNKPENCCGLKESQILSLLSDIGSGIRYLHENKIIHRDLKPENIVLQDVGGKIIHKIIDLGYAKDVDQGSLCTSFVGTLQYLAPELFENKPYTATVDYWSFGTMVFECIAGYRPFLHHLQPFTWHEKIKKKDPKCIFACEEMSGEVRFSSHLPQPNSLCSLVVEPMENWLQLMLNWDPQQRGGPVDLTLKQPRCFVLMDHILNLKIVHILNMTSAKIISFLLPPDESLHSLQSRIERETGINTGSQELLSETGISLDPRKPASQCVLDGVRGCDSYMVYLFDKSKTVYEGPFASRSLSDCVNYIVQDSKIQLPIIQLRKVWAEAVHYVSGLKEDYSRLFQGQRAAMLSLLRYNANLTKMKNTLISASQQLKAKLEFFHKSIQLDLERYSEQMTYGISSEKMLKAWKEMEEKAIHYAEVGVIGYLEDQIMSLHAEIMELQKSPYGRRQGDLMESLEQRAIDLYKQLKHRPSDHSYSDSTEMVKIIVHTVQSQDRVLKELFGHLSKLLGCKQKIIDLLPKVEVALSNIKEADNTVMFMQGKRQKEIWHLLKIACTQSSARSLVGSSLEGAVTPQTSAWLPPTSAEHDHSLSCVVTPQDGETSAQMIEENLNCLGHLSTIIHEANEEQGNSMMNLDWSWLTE
The conditions noted are these: at 1 µM.

Assay [7] deals with T3, Inhibitor of nuclear factor kappa-B kinase subunit alpha (Homo sapiens). The following applies: at 10 µM.
Assay [8] concerns the target T4, Inhibitor of nuclear factor kappa-B kinase subunit beta (Homo sapiens) (UniProt O14920).
T4 sequence (whole entry): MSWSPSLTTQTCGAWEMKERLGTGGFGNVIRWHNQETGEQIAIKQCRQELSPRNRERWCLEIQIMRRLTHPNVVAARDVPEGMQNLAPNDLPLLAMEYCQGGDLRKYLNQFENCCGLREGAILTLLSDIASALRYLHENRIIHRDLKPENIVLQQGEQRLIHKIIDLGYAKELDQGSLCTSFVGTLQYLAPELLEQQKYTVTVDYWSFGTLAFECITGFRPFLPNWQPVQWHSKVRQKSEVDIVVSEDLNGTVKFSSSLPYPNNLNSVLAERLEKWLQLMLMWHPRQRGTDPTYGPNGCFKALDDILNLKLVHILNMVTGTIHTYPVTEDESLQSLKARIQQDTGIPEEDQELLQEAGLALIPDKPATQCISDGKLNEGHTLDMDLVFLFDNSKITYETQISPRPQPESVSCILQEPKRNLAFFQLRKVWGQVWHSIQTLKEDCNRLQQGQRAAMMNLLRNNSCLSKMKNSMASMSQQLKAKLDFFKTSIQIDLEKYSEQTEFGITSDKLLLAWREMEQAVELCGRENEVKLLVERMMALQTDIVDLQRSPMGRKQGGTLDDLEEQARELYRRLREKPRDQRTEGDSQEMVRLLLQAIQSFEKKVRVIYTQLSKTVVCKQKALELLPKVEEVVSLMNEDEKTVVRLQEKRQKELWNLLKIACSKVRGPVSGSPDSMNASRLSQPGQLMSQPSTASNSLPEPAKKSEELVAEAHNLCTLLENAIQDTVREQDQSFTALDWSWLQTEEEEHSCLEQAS
The following applies: at 1 µM.

Assay [9] addresses T4, Inhibitor of nuclear factor kappa-B kinase subunit beta (Homo sapiens). The conditions noted are these: at 10 µM.
Assay [10] concerns the target Insulin receptor (Homo sapiens) (UniProt P06213). The following applies: at 1 µM.

Chain of Insulin-like growth factor 1 receptor (Homo sapiens) (P08069 31-736 limits assumed): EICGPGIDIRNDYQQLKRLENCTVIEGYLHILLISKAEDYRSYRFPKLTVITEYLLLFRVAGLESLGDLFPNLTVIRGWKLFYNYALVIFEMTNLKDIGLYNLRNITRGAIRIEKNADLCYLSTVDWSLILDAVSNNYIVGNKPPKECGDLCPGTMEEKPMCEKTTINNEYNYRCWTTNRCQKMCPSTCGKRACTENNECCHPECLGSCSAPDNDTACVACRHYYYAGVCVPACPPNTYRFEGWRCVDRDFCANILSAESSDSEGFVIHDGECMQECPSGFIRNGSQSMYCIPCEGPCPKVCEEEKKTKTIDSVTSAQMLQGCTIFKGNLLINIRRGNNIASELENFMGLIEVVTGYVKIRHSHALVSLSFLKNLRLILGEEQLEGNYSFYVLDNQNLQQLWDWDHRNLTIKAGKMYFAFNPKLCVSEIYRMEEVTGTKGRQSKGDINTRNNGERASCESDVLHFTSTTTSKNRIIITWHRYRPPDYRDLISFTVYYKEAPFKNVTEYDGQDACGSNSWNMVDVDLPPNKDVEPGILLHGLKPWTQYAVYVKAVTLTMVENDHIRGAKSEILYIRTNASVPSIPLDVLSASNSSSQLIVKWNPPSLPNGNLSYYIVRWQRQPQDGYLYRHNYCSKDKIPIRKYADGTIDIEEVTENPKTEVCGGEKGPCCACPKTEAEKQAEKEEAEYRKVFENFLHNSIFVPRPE
Chain of Insulin-like growth factor 1 receptor (Homo sapiens) (P08069 741-1367 limits assumed): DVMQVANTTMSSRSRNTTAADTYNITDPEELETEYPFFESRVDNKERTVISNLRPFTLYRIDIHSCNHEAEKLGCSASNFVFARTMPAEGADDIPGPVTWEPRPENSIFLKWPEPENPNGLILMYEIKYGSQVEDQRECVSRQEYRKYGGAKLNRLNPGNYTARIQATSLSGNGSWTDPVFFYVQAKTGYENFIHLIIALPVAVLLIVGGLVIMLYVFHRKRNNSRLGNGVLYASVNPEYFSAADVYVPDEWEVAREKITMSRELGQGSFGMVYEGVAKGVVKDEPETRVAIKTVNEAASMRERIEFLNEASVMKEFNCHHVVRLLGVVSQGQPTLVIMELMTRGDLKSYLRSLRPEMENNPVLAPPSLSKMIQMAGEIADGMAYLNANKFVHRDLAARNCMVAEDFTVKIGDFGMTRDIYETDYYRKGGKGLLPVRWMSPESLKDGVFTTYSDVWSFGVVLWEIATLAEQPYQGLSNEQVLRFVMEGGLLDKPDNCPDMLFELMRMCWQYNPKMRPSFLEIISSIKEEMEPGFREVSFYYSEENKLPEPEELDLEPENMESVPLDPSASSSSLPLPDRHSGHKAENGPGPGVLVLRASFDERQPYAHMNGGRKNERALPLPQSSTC
Chain of Insulin receptor (Homo sapiens) (P06213 28-758 limits assumed): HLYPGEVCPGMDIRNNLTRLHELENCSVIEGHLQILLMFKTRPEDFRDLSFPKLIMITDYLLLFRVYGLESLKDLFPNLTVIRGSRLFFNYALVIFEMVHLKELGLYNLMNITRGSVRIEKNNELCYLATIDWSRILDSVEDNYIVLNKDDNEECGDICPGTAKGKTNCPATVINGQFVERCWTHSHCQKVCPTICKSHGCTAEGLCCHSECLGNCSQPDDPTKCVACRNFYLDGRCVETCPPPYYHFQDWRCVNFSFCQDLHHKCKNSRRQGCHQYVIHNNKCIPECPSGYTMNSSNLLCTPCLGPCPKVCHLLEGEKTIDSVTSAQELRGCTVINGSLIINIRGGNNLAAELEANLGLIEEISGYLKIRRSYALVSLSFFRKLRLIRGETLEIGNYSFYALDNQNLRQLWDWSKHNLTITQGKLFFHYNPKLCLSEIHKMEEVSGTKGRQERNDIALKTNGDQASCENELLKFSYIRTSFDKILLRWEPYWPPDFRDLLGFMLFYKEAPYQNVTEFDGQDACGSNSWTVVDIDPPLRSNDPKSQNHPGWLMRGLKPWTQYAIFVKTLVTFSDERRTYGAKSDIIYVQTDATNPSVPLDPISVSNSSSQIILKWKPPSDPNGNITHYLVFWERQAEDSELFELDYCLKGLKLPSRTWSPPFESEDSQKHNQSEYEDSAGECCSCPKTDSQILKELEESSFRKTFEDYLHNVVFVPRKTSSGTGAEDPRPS
Chain of Insulin receptor (Homo sapiens) (P06213 763-1382 limits assumed): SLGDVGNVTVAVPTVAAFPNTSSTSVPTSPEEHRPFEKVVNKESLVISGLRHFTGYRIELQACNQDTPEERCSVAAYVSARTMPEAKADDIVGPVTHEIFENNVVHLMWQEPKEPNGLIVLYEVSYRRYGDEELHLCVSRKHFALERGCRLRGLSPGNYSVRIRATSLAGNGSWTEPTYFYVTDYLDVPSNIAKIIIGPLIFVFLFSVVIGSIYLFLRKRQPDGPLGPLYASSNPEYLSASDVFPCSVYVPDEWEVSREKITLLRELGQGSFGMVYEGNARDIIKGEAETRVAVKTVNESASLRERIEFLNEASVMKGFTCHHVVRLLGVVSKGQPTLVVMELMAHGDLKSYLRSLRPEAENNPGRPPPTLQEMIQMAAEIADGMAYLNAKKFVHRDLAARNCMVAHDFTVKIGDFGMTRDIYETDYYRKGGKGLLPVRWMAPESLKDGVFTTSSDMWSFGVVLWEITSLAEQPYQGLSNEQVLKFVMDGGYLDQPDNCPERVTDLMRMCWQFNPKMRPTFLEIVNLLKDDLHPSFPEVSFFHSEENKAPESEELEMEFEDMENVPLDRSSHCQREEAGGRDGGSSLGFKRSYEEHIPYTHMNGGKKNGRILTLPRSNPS

For the molecule `COc1ccc(CNc2nc(N(CCO)CCO)nc3c2ncn3C(C)C)cc1`, the residual activity in assay [1] came out at 55%; in assay [2], 88%; in assay [3], 74%; in assay [4], 94%; in [5] it was 88%; in assay [6] it was 101%. Moreover, the residual activity in assay [7] came out at 102%; in assay [8] it was 112%; in assay [9], 99%; in [10] it was 99%.
